# Experimental data reported in PubChem BioAssay (NCATS).
# Several values for one entry are separate records, joined by “and”; a condition that tells them apart may be missing. Equal entries are not always repeated. Inconclusive results are not listed. Where a call stands in place of a potency, no number is given. The source holds several records for some structures; these can differ, active in one and inactive in another. Activity calls are given as the source filed them. Unless noted, calls follow the shape of the dose curve; as a rule, active = well fitted curve in the direction sought with a large enough effect; inconclusive = small, poorly fitted or top-dose-only effect, or another doubt; inactive = no such curve, though single readings can be large; an effect the other way counts as inactive or inconclusive.
# Assays:
# [1] = Cell Viability - SH-SY5Y (AID 544); details: SH-SY5Y neuroblastoma cell viability; viability change, negative = cytotoxic: at 92.2 µM (top of the series);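 also: cells exposed to compound for 40 hours; nearly all actives have a fitted effect of over 55% in size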; also: potency is read from the fitted curve at half-maximal effect
# Procedure, shortened: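 SH-SY5Y human neuroblastoma cells (1500/well) incubated 5 h, then compound-treated 40 h at 37 °C in complete medium. Viability read as intracellular ATP by CellTiter-Glo luminescence after 20 min; AC50 from Hill-equation fits of qHTS concentration-response.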
# [2] = Cell Viability - LYMP2-001 (AID 921); also: nearly all actives have a fitted effect of over 70% in size; also: potency is read from the fitted curve at half-maximal effect
# Procedure, shortened: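 Steps: seed 2500 lymphoblastoid cells/well; 5 hr, 37 C; add compound; 24 hr, 37 C; CellTiter-Glo reagent, 30 min room temperature; read luminescence. Concentration-response modeled by Hill equation for AC50.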
# [3] = MultiTox-Fluor Cytotoxicity Assay - LYMP1-001 - Live Cells (AID 947); also: potency is read from the fitted curve at half-maximal effect
# [4] = Cell Viability - LYMP2-005 (AID 967); also: potency is read from the fitted curve at half-maximal effect
# Procedure, shortened: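 Acute cytotoxicity is scored as a concentration-dependent drop in intracellular ATP in human lymphoblastoid LYMP2-005 cells after 24 h compound treatment. ATP is quantified by luciferase luminescence, and AC50 is derived by Hill-equation modelling.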
# [5] = Cell Viability - LYMP2-017 (AID 972); also: nearly all actives have a fitted effect of over 55% in size; also: potency is read from the fitted curve at half-maximal effect
# Procedure, shortened: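 LYMP2-017 human lymphoblastoid cells (2500/well) settled 5 hr at 37 C, then exposed to compound 24 hr at 37 C in complete medium. Viability taken as intracellular ATP by CellTiter-Glo luminescence after 30 min at RT; AC50 from Hill fits.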
# [6] = Cell Viability - LYMP2-019 (AID 973); also: nearly all actives have a fitted effect of over 55% in size; also: potency is read from the fitted curve at half-maximal effect
# Procedure, shortened: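 Human lymphoblastoid LYMP2-019 cells (2500/well) preincubated 5 h at 37 C, then treated 24 h at 37 C in complete medium. Viability by CellTiter-Glo ATP luminescence after 30 min at room temperature; AC50 from Hill fits.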
# [7] = Cell Viability - LYMP2-021 (AID 974);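 also: compound exposure lasts 24 hours at 37 °C; nearly all actives have a fitted effect of over 55% in size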; also: potency is read from the fitted curve at half-maximal effect
# Procedure, shortened: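 Human lymphoblastoid LYMP2-021 cells, 2500/well in complete medium, treated 24 hours at 37 C. Intracellular ATP by CellTiter-Glo luminescence (30 min, RT); AC50 from Hill fits of concentration-response.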
# [8] = Cell Viability - LYMP2-006 (AID 978); also: nearly all actives have a fitted effect of over 60% in size; also: potency is read from the fitted curve at half-maximal effect
# Procedure, shortened: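 Cells are seeded at 2500 per well and rested 5 hr at 37 C. Compounds are added across a concentration series for 24 hr at 37 C, after which ATP is quantified by luciferase luminescence.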
# [9] = Cell Viability - LYMP2-010 (AID 981); also: nearly all actives have a fitted effect of over 55% in size; also: potency is read from the fitted curve at half-maximal effect
# Procedure, shortened: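 Human lymphoblastoid LYMP2-010 cells (2500/well) treated 24 h at 37 C in complete medium; viability read as intracellular ATP by CellTiter-Glo luminescence. AC50 from Hill fits of concentration-response data; tetraoctylammonium bromide positive control.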
# [10] = Cell Viability - LYMP2-012 (AID 982); also: potency is read from the fitted curve at half-maximal effect
# [11] = Cell Viability - LYMP2-024 (AID 988); also: nearly all actives have a fitted effect of over 60% in size; also: potency is read from the fitted curve at half-maximal effect
# Procedure, shortened: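 Human lymphoblastoid LYMP2-024 cells (2500/well) rested 5 hr, then treated with compound for 24 hr at 37 C in complete medium. Viability was measured as intracellular ATP by CellTiter-Glo luminescence. AC50 values came from Hill-equation fits.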
# [12] = molecular target: Glucocorticoid receptor (Homo sapiens) (UniProt P04150); experiment: qHTS assay for small molecule agonists of glucocorticoid receptor signaling (AID 588532; active = well fitted curve in the direction sought with a large enough effect in the signal ratio, with a control signal flat; the % refers to the signal ratio); details: HeLa MMTV-bla, beta-lactamase ratio, agonist, 18 h; stronger effect = higher value; percent of dexamethasone control, DMSO zero
# Chain of Glucocorticoid receptor (Homo sapiens) (P04150 whole entry, looked up): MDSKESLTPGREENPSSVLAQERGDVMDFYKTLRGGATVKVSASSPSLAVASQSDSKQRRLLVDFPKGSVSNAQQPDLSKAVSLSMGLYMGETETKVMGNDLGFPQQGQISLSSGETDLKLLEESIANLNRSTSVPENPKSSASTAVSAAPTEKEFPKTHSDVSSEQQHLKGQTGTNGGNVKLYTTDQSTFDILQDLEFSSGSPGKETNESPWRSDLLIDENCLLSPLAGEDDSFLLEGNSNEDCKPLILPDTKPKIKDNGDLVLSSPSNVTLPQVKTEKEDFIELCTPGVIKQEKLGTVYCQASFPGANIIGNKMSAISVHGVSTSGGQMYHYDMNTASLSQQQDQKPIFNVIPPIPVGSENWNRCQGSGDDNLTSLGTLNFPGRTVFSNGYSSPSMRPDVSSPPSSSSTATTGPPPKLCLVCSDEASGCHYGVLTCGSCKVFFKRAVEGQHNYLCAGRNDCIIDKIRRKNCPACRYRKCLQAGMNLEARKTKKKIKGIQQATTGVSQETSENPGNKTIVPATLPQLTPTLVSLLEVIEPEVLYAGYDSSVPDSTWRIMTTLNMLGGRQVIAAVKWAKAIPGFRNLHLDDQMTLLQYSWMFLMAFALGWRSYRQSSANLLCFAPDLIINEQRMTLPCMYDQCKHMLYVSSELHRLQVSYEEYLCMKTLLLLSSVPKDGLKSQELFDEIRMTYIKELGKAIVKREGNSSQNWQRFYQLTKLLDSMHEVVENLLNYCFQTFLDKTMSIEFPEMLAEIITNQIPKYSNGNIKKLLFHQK
# Procedure, shortened: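 Agonist-mode qHTS: GRE-driven beta-lactamase in HeLa cells exposed 18 h to titrated compounds (up to 92 uM), then CCF4 ratio read after 2 h at RT; Hill-fitted EC50, efficacy relative to 0.1 uM dexamethasone.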
# [13] = qHTS assay for small molecule agonists of retinoid X receptor alpha signaling (AID 588544; calls by dose curve); details: HEK293T RXRa-UAS-bla, beta-lactamase reporter, 18 h; 530 nm emission
# [14] = molecular target: Retinoic acid receptor RXR-alpha (Homo sapiens) (UniProt P19793); experiment: as above
# Chain of Retinoic acid receptor RXR-alpha (Homo sapiens) (P19793 whole entry, looked up): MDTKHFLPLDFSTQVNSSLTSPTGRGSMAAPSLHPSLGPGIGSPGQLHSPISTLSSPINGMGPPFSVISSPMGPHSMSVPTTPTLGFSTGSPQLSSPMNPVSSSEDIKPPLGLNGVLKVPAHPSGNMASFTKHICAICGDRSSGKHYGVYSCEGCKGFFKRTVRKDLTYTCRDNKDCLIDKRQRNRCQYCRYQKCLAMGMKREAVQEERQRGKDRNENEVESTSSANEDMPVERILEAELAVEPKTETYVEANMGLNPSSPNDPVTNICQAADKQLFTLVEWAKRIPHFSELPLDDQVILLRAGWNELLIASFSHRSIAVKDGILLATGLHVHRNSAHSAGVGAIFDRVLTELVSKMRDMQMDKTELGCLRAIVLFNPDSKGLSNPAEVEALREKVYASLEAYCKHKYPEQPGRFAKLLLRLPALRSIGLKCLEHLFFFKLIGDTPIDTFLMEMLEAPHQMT
# [15] = molecular target: Thyroid hormone receptor beta (Homo sapiens) (UniProt P10828); experiment: qHTS assay for small molecule agonists of thyroid hormone receptor beta signaling (AID 588545; calls by dose curve)
# Chain of Thyroid hormone receptor beta (Homo sapiens) (P10828 whole entry, looked up): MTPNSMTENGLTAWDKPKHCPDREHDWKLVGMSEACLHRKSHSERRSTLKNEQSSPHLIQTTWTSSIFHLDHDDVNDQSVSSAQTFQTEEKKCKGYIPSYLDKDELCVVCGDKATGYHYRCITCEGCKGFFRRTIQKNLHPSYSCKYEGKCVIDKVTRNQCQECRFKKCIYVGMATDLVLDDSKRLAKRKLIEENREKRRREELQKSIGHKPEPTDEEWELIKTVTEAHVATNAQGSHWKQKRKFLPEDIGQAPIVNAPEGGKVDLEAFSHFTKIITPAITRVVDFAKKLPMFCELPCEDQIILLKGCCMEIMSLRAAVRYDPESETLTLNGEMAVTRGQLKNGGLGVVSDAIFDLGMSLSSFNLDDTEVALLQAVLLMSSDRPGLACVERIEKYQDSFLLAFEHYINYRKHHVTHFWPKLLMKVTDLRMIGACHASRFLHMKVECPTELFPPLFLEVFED
# Procedure, shortened: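 Stimulation of a TR-driven beta-lactamase reporter was quantified in GripTite HEK 293 cells. Compound series ran for 18 hrs; curves were normalized to T3 and DMSO controls and fitted to yield EC50.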
# [16] = qHTS assay for small molecule activators of the p53 signaling pathway (AID 651743; active = well fitted activation curve with a large enough effect in the signal ratio, not every such curve was filed as active; the % refers to the signal ratio; also: potency is read from the fitted curve at half-maximal effect); details: HCT-116 p53RE-bla, beta-lactamase FRET ratio, 16 h; activation: stronger effect = higher value
# Procedure, shortened: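 Read-out is fluorescence intensity from the LiveBLAzer B/G FRET substrate, added for 2 hours at room temperature after HCT-116 p53RE-bla cells had been incubated with compounds for 16 hours at 37 C.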
# [17] = qHTS assay for small molecule disruptors of the mitochondrial membrane potential - 1 hr assay (AID 651754; calls by dose curve; also: nearly all actives have a fitted effect of over 35% in size; also: potency is read from the fitted curve at half-maximal effect)
# Procedure, shortened: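 HepG2 cells, attached overnight, were exposed to compound for 1 hr at 37C, then stained 30 min with a potentiometric dye. Ratio of red aggregate (590nm) to green monomer (535nm) fluorescence reports membrane potential; collapse shifts signal toward green.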
# [18] = qHTS assay for small molecule disruptors of the mitochondrial membrane potential - 5 hr assay (AID 651755; calls by dose curve; also: nearly all actives have a fitted effect of over 40% in size; also: potency is read from the fitted curve at half-maximal effect)
# Procedure, shortened: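 HepG2, 2,000 cells/well, overnight attach; cpd or DMSO 5 hr, 37C/5% CO2; Mito-MPS 30 min 37C; fluor 490/535 + 540/590 nm.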
# [19] = qHTS assay for small molecule agonists of the antioxidant response element (ARE) signaling pathway measured by Nrf2-dependant transcriptional activity (AID 720636; active = well fitted curve in the direction sought with a large enough effect in the repeat runs; an effect the other way counts as inactive or inconclusive;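 also: HepG2 cells with an ARE-driven luciferase reporter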)
# Procedure, shortened: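 Cells: ARE-luc HepG2 with Nrf2-responsive luciferase. Medium contained 1% dialyzed FBS. Compound exposure lasted 16 hr at 37 C and 5% CO2, followed by ONE-Glo luciferase detection.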
# [20] = Cell Viability - Renal Proximal Tubule (AID 545); details: renal proximal tubule cells viability, primary cells of rat origin; activity change, negative = cytotoxicity: at 91.7 µM (top of the series);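 also: cells exposed to compound for 40 hours; nearly all actives have a fitted effect of over 40% in size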; also: potency is read from the fitted curve at half-maximal effect
# Procedure, shortened: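 Luminescent ATP signal (CellTiter-Glo) served as the viability read-out after 40 hr compound exposure of freshly isolated rat proximal tubule cells at 37 °C. Concentration-dependent ATP loss was fitted with the Hill equation to give AC50.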
compound,measurement,setting,value
C=CC(=O)OCCCCCCOC(=O)C=C,"viability change, negative = cytotoxic",[1],-98.1% (active)
same,Potency,[2],31.6 µM (active)
same,Potency,[3],39.8 µM (active)
same,Potency,[4],39.8 µM (active)
same,Potency,[5],39.8 µM (active)
same,Potency,[6],50.1 µM (active)
same,Potency,[7],39.8 µM (active)
same,Potency,[8],50.1 µM (active)
same,Potency,[9],39.8 µM (active)
same,Potency,[10],39.8 µM (active)
same,Potency,[11],31.6 µM (active)
same,activation,[12],-0.42% (inactive) and -1.5% (inactive)
same,max response,[13],3.42%
same,Potency,[14],inactive
same,Potency,[15],inactive
same,Potency,[16],70.8 µM (active)
same,activation,[16],-3.66% (inactive)
same,Potency,[17],inactive
same,Potency,[18],inactive
same,Potency,[19],inactive
OCC(CBr)(CBr)CBr,Potency,[1],inactive
same,Potency,[20],inactive
same,Potency,[2],inactive
same,Potency,[3],inactive
same,Potency,[4],inactive
same,Potency,[5],inactive
same,Potency,[6],inactive
same,Potency,[7],inactive
same,Potency,[8],inactive
same,Potency,[9],inactive
same,Potency,[10],inactive
same,Potency,[11],inactive
same,activation,[12],0.0544% (inactive)
same,max response,[13],-4.28%
same,Potency,[14],inactive
same,Potency,[15],inactive
same,activation,[16],0.524% (inactive)
same,Potency,[17],inactive
same,Potency,[18],inactive
same,Potency,[19],inactive
CCCCC(CC)COP(=O)(OCC(CC)CCCC)OCC(CC)CCCC (stereo unspecified),Potency,[1],inactive
same,Potency,[20],inactive
same,Potency,[2],inactive
same,Potency,[3],inactive
same,Potency,[4],inactive
same,Potency,[5],inactive
same,Potency,[6],inactive
same,Potency,[7],inactive
same,Potency,[8],inactive
same,Potency,[9],inactive
same,Potency,[10],inactive
same,Potency,[11],inactive
same,activation,[12],-3.34% (inactive)
same,max response,[13],-2.54%
same,Potency,[14],inactive
same,Potency,[15],inactive
same,activation,[16],-6.02% (inactive)
same,Potency,[17],inactive
same,Potency,[18],inactive
same,Potency,[19],inactive
CC(C)(C)C(=O)C1C(=O)c2ccccc2C1=O,Potency,[20],inactive
same,Potency,[2],inactive
same,Potency,[3],inactive
same,Potency,[4],inactive
same,Potency,[5],inactive
same,Potency,[6],inactive
same,Potency,[7],inactive
same,Potency,[11],inactive
same,activation,[12],-3.45% (inactive)
same,activation,[16],12% (inactive)
same,Potency,[17],inactive
same,Potency,[18],inactive
same,Potency,[19],inactive
C/C=C1/C(=O)C[C@H]2[C@@H]3CCC4=CC(=O)CC[C@]4(C)[C@H]3CC[C@]12C,Potency,[1],25.1 µM (active)
same,Potency,[2],50.1 µM (active)
same,Potency,[4],inactive
same,Potency,[5],50.1 µM (active)
same,Potency,[8],50.1 µM (active)
same,Potency,[9],39.8 µM (active)
same,Potency,[10],39.8 µM (active)
same,Potency,[11],39.8 µM (active)
same,Potency,[15],inactive
same,Potency,[17],inactive
same,Potency,[18],inactive
Cc1c(C(=O)O)c(O)cc2c1C(=O)c1c(O)c([C@H]3O[C@H](CO)[C@@H](O)[C@H](O)[C@H]3O)c(O)c(O)c1C2=O,Potency,[20],31.6 µM (active)
same,Potency,[3],inactive
same,activation,[12],-7.96% (inactive)
same,max response,[13],-6.4%
same,Potency,[14],inactive
same,Potency,[15],inactive
same,activation,[16],0.0222% (inactive)
same,Potency,[17],inactive
same,Potency,[18],inactive
same,Potency,[19],inactive
CCN(CC)c1ccc(N)cc1,"viability change, negative = cytotoxic",[1],-88.7% (active)
same,activation,[12],8.72% (inactive)
same,activation,[16],11.7% (inactive)
same,Potency,[17],29.8 µM (active)
same,Potency,[18],29.8 µM (active)
O=Nc1ccc(Nc2ccccc2)cc1,Potency,[1],2.51 µM (active)
same,Potency,[15],inactive
same,Potency,[17],inactive
same,Potency,[18],inactive
Nc1ccc(N)c(Cl)c1,"viability change, negative = cytotoxic",[1],-99% (active)
same,Potency,[4],inactive
same,Potency,[5],inactive
same,Potency,[6],inactive
same,Potency,[7],inactive
same,Potency,[8],inactive
same,Potency,[10],inactive
same,max response,[13],15.5%
same,Potency,[14],inactive
same,Potency,[15],inactive
same,activation,[16],1.03% (inactive)
same,Potency,[17],7.5 µM (active)
same,Potency,[18],10.6 µM (active)
